Assay [1] addresses Mast/stem cell growth factor receptor Kit (Homo sapiens) (UniProt P10721). Conditions: at 1 µM.
The subject of assay [2] is Mast/stem cell growth factor receptor Kit (Homo sapiens), P10721 [D816V]. Conditions: at 0.1 µM.
The test system is the same in assay [3]. Conditions: at 1 µM.
Assay [4] deals with Mast/stem cell growth factor receptor Kit (Homo sapiens), P10721 [T670I]. As to conditions: at 0.1 µM.
Assay [5] has the same test system. As to conditions: at 1 µM.
Assay [6] deals with Mast/stem cell growth factor receptor Kit (Homo sapiens), P10721 [V560G]. Conditions: at 0.1 µM.
Sequence of Mast/stem cell growth factor receptor Kit (Homo sapiens), P10721 [V560G] (P10721 whole entry V560G): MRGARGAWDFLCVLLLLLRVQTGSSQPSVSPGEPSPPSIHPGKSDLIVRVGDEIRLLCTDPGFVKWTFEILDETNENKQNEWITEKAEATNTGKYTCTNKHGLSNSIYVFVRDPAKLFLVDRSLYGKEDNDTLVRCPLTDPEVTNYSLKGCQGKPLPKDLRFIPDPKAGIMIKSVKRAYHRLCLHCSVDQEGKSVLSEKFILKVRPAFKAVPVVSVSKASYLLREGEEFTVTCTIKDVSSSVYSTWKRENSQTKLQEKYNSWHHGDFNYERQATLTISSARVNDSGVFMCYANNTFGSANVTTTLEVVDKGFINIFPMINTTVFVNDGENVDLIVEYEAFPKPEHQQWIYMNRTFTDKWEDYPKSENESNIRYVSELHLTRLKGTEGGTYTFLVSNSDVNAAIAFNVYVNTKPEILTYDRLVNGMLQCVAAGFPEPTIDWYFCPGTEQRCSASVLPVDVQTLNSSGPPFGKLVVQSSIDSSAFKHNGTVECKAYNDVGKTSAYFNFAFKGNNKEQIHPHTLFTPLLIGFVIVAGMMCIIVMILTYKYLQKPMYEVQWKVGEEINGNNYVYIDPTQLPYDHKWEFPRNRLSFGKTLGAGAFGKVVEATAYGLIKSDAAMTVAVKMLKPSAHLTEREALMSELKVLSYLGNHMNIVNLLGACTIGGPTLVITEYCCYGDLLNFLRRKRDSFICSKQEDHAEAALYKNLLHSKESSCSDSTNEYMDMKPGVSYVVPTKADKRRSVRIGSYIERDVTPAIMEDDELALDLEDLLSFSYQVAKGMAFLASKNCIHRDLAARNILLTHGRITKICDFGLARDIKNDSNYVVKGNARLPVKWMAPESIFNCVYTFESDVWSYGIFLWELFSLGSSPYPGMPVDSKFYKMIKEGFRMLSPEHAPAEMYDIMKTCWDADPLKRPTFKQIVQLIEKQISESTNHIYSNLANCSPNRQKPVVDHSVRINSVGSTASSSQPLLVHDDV
Assay [7] has the same test system. As to conditions: at 1 µM.
The target of assay [8] is Tyrosine-protein kinase Lck (Homo sapiens) (UniProt P06239). Conditions: at 0.1 µM.
Sequence of Tyrosine-protein kinase Lck (Homo sapiens) (P06239 2-509 limits assumed): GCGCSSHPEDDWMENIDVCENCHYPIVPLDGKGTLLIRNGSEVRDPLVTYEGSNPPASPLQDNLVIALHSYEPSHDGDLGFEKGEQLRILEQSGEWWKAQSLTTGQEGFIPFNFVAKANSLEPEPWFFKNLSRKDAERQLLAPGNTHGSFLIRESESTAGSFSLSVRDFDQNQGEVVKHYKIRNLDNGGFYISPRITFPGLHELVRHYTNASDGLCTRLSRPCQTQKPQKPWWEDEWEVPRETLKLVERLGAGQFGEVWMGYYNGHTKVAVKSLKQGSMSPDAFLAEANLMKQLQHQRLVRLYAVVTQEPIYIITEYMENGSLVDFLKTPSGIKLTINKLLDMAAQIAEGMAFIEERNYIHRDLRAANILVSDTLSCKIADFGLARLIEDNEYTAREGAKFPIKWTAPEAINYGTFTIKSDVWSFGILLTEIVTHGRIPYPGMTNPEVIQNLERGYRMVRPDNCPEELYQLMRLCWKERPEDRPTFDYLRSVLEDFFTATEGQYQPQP
For assay [9] the target is unchanged. As to conditions: at 1 µM.
Assay [10] concerns the target Leukocyte tyrosine kinase receptor (Homo sapiens) (UniProt P29376). Conditions: at 0.1 µM.
The target is the same in assay [11]. As to conditions: at 1 µM.
The target of assay [12] is Tyrosine-protein kinase Lyn (Homo sapiens) (UniProt P07948). As to conditions: at 0.1 µM.
Sequence of Tyrosine-protein kinase Lyn (Homo sapiens) (P07948 2-512 limits assumed): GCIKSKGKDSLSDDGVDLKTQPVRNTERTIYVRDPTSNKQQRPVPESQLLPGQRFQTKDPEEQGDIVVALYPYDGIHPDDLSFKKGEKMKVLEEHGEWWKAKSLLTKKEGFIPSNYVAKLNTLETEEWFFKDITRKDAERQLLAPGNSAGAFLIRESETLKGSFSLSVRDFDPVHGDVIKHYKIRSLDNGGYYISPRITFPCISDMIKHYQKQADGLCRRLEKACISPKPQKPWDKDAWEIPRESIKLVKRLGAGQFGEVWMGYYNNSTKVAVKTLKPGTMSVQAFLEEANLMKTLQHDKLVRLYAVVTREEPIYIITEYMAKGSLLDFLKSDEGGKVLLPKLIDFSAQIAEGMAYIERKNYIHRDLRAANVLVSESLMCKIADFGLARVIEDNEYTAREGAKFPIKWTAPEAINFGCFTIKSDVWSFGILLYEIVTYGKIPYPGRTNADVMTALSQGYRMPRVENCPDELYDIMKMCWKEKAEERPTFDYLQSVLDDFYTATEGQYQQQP
For assay [13] the target is unchanged. As to conditions: at 1 µM.
The target is the same in assay [14]. Conditions: at 0.1 µM. This is another data set of the same source.
For assay [15] the target is unchanged. Conditions: at 1 µM. This is another data set of the same source.
Assay [16] addresses T1, Tyrosine-protein kinase Mer (Homo sapiens) (UniProt Q12866).
T1 sequence (whole entry): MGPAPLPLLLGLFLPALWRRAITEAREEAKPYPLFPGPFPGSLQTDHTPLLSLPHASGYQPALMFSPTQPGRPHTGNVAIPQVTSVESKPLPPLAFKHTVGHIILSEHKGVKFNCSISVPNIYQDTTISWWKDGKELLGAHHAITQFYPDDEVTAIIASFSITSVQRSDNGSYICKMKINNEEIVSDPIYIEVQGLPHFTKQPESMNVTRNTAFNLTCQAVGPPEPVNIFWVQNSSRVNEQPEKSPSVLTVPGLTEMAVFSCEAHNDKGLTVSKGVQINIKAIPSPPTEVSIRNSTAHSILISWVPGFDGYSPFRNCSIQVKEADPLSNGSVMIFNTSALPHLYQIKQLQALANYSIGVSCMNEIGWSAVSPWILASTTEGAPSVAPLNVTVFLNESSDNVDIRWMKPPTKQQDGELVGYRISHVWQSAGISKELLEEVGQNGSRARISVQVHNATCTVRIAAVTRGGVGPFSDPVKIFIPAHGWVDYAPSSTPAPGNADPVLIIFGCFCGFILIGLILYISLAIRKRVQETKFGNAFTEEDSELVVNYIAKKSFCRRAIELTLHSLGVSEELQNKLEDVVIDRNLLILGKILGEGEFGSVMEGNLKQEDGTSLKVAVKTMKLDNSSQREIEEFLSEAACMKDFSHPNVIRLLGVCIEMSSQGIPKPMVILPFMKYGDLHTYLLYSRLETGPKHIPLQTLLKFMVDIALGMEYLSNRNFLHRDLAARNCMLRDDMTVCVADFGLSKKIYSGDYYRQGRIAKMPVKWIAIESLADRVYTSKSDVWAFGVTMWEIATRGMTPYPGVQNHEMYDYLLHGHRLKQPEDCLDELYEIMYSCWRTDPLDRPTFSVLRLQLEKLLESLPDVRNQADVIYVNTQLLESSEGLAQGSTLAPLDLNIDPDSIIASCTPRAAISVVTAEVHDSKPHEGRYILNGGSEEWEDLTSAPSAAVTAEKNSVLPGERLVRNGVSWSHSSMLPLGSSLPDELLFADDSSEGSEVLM
As to conditions: at 0.1 µM.

Assay [17] deals with T1, Tyrosine-protein kinase Mer (Homo sapiens). As to conditions: at 1 µM.
Assay [18] has as its target Hepatocyte growth factor receptor (Homo sapiens) (UniProt P08581). As to conditions: at 0.1 µM.
Assay [19] has the same target. Conditions: at 1 µM.
Assay [20] deals with T2, Muscle, skeletal receptor tyrosine-protein kinase (Homo sapiens) (UniProt O15146).
T2 sequence (whole entry): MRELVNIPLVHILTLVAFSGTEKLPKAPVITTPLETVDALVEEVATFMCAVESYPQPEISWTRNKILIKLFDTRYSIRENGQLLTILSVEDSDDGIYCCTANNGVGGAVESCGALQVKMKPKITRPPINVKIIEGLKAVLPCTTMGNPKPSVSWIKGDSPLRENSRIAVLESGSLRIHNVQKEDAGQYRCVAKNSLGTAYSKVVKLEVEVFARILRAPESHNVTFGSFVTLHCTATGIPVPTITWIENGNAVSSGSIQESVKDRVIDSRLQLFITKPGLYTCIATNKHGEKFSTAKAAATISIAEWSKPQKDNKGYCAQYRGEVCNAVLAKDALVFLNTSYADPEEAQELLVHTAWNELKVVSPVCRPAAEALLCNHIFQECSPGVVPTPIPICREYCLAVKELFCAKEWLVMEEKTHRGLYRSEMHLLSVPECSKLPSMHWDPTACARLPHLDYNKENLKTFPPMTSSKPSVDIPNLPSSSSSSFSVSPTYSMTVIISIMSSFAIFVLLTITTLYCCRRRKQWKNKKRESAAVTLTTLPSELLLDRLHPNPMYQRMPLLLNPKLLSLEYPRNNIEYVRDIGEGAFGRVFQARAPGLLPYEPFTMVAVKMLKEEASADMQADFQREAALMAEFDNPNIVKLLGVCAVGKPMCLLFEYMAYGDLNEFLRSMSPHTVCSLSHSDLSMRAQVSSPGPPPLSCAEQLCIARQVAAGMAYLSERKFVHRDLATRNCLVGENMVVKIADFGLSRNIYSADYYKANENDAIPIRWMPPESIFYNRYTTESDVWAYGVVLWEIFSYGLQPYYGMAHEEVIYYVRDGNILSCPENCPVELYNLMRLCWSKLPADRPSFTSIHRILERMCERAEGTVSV
As to conditions: at 0.1 µM.

What is called inhibition is the relative decrease from the control value, in per cent.

Sequence of Mast/stem cell growth factor receptor Kit (Homo sapiens), P10721 [D816V] (P10721 whole entry D816V): as the sequence (P10721 whole entry V560G) above, with G560V, D816V counted along it
Sequence of Mast/stem cell growth factor receptor Kit (Homo sapiens), P10721 [T670I] (P10721 whole entry T670I): as the sequence (P10721 whole entry V560G) above, with G560V, T670I counted along it
Sequence of Leukocyte tyrosine kinase receptor (Homo sapiens) (P29376 whole entry): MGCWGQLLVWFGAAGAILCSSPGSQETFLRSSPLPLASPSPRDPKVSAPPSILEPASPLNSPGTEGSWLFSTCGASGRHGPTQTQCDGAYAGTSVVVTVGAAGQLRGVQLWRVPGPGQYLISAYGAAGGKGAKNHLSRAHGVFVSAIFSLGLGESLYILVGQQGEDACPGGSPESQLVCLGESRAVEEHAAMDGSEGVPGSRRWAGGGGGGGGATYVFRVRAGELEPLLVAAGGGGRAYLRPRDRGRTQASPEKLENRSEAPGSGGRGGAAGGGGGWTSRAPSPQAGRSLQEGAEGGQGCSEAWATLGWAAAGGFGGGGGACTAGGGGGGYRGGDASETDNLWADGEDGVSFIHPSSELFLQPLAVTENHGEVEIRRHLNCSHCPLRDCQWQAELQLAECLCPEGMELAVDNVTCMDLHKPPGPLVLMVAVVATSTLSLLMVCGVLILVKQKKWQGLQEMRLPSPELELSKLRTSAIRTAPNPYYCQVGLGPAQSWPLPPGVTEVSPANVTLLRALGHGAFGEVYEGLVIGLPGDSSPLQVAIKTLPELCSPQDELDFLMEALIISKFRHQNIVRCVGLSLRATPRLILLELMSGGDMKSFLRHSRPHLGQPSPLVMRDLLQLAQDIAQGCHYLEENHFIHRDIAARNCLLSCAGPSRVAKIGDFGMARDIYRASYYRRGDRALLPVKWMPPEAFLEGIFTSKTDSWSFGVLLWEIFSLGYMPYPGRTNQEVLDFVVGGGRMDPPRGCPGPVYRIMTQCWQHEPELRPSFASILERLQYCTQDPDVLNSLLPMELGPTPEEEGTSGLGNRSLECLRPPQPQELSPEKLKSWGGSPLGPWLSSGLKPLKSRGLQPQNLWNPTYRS
Sequence of Mast/stem cell growth factor receptor Kit (Homo sapiens) (P10721 whole entry): as the sequence (P10721 whole entry V560G) above, with G560V counted along it
Sequence of Hepatocyte growth factor receptor (Homo sapiens) (P08581 whole entry): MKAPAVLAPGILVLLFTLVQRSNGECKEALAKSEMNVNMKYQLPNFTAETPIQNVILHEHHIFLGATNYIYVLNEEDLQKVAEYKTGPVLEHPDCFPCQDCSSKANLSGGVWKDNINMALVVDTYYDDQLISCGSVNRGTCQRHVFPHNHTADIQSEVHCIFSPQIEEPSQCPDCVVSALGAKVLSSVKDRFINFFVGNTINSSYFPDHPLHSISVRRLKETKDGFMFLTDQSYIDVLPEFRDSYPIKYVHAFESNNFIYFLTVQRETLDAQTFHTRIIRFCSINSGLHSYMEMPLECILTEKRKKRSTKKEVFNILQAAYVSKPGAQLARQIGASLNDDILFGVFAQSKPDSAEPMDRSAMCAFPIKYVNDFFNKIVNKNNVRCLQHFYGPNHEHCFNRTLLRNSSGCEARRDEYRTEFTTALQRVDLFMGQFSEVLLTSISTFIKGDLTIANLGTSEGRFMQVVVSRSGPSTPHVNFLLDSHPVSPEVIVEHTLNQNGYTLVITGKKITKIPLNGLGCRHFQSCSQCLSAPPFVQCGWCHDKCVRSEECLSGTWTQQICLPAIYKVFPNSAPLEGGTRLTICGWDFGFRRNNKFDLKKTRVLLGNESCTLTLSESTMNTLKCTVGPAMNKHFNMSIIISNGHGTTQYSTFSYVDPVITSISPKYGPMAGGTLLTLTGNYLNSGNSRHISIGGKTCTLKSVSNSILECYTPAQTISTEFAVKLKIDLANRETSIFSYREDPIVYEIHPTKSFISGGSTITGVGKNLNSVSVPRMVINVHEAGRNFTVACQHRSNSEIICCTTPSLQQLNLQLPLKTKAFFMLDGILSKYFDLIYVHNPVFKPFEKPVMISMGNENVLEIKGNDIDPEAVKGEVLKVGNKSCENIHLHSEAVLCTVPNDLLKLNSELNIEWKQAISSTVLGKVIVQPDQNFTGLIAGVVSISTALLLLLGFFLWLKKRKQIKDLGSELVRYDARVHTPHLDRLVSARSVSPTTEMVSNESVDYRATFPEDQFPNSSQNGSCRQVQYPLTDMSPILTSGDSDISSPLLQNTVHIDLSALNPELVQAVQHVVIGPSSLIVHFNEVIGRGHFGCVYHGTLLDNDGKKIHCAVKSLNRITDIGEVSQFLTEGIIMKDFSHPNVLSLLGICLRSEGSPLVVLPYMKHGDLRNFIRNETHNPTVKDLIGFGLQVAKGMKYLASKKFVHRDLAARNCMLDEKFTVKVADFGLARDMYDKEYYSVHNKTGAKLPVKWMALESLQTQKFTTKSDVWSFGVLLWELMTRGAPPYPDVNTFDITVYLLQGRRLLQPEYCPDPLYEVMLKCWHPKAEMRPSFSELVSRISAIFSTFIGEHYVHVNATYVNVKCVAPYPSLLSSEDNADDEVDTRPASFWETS

With `Fc1ccc(-c2ncn(C3CCNCC3)c2-c2ccnc(Oc3ccc(F)c(F)c3)n2)cc1`, the inhibition in assay [1] is 5.24%; in [2], 5.58%; in assay [3], 2.5%; in assay [4], 1.57%; in [5] it was 1.83%; in assay [6], -1.36%. For the same molecule, the inhibition in [7] was 0.87%; in assay [8] it was -1.59%; in [9], -1.94%; in assay [10], 2.84%; in [11] it was 2.29%; in [12], 3.84%. Moreover, the inhibition in assay [13] was 3.75%; in [14], 2.34%; in [15], 2.48%; in assay [16], 1.13%; in assay [17] it was 1.39%; in assay [18] it was 7.87%. Further, the inhibition amounted to 4.17% in assay [19] and 2.92% in [20].
Regarding `NCc1ccc(-n2c(-c3nonc3N)nc3cnccc32)cc1`, the inhibition in [1] is 10.8%; in [2], 4.7%; in assay [3], 2.04%; in assay [4], 4.14%; in assay [5], 5.42%; in [6], -2.06%. In addition, the inhibition in assay [7] came out at 2.07%; in assay [8] it was 3.81%; in assay [9], 4.5%; in assay [10], 5.22%; in [11], 5.03%; in assay [12], 6.22%. The inhibition in assay [13] came to 5.56%; in assay [14], 4.38%; in assay [15], 2.34%; in [16], 1.5%; in [17], 5.54%; in assay [18], 5.16%. Besides, the inhibition in assay [19] was 9.91%; in assay [20] it was 6.42%.
Take `COc1cc(Nc2ncc3c(C)nc(-c4cccc(C(F)(F)F)c4)n3n2)cc(OC)c1OC`: the inhibition in assay [1] is 44.8%; in assay [2] it was 4.72%; in [3], 5.97%; in assay [4], 1.57%; in assay [5] it was 7.22%; in assay [6], -0.27%. Besides, the inhibition in assay [7] was determined as 7.67%; in assay [8], 3.24%; in assay [9] it was 20.1%; in assay [10], 4.18%; in assay [11], 4.56%; in assay [12], 8.46%. Further, the inhibition was 27.6% in [13]; 5.92% in assay [14]; 21.9% in assay [15]; 1.71% in [16]; 4.47% in assay [17]; 8.25% in assay [18]. Also, the inhibition in assay [19] turned out to be 9.19%; in [20] it was 3.85%.
For the molecule `COc1cccc(/C=N/Nc2ncnc3c2cnn3-c2cccc(OC)c2)c1`, the inhibition was determined as 6.76% in [1]; 2.28% in [2]; 4.96% in assay [3]; 1.91% in assay [4]; 4.1% in assay [5]; 3.55% in assay [6]. Also, the inhibition in [7] was determined as 0.61%; in assay [8] it was 2.18%; in assay [9] it was 8.97%; in [10], 5%; in assay [11], 4.06%; in [12], 5.08%. Also, the inhibition in assay [13] turned out to be 15.3%; in assay [14] it was 3.29%; in assay [15] it was 10.9%; in assay [16] it was 1.87%; in assay [17] it was 2.85%; in assay [18], 4.9%. For the same molecule, the inhibition in [19] worked out at 9.96%; in assay [20], 1.34%.
Turning to `COc1cc(N2CCN(C(C)C)CC2)ccc1Nc1nc(Nc2ccc(F)cc2C(=O)NC[C@@H](O)CO)c2cc[nH]c2n1`, the inhibition is 6.9% in [1]; 4.14% in [2]; 7.71% in [3]; 3.52% in assay [4]; 4.77% in assay [5]; -2.07% in assay [6]. Further, the inhibition in assay [7] was -1.61%; in assay [8] it was -1.06%; in assay [9] it was -2.81%; in assay [10], 55.2%; in assay [11], 88.7%; in assay [12], 4.36%. The inhibition is 9.54% in assay [13]; 2.42% in assay [14]; 7% in [15]; 0.94% in assay [16]; 3.95% in assay [17]; -1.77% in [18]. Also, the inhibition in assay [19] was 3.3%; in assay [20], 1.43%.
`COc1ccc2cc(-c3c(-c4ccncc4)nc(-c4ccc([S+](C)[O-])cc4C)n3C)ccc2c1` (stereo not given): the inhibition is 4.45% in assay [1]; -3.23% in [2]; -3.08% in assay [3]; 0.48% in assay [4]; 0.67% in assay [5]; 4.53% in [6]. The inhibition was -0.3% in assay [7]; 0.43% in assay [8]; 8.73% in [9]; 0.03% in assay [10]; 2.92% in [11]; 2% in [12]. Further, the inhibition is 21.4% in assay [13]; 0.52% in assay [14]; 16.8% in [15]; 0.82% in assay [16]; 9.89% in [17]; -1.42% in [18]. Moreover, the results for the inhibition in assay [19] and in assay [20] were 3.32% and 0.94%, respectively.

The values are drawn from ChEMBL document CHEMBL1961873, “Compounds: GSK PKIS; Assays: Nanosyn kinase panel” (2012).
